Bioassay records: PubChem BioAssay, several laboratories
The list is not random: actives were taken first. Their share in the collection is about 4.7%.
ATG4B inh – inhibitors of human ATG4B cysteine protease; Q9Y4P1; ATG4B cleavage of LC3-PLA2, NBD-HPC fluorescence, 1 h; inhibition, % at 8.33 µM; 340,000 tested, 0.51% active; AID 504462; in the data active = inhibition above about 40%
Target sequence (Q9Y4P1 whole entry, looked up): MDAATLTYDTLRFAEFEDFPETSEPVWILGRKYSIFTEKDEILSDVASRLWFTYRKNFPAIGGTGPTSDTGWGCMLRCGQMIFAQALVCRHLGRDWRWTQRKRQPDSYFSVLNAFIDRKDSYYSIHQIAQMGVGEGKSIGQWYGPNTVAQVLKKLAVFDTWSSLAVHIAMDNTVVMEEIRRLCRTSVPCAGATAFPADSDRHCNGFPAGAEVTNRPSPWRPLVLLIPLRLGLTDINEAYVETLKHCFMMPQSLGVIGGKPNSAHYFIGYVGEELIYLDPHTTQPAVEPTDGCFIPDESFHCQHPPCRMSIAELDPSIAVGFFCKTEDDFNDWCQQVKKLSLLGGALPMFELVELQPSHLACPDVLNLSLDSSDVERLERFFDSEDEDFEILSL
tim10-1 inh – growth inhibitors of tim10-1 mutant yeast | S. cerevisiae tim10-1 ts strain growth, BacTiter-Glo, 24 h | inhibition, % at 20 µM | 330,000 tested, 2.2% active | AID 463190;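 active = inhibition of at least 40%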;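 also: mutant grown at 25 °C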
PfHsp90 yeast 2 – inhibits growth of yeast expressing Plasmodium falciparum Hsp90; S. cerevisiae expressing PfHsp90, BacTiter-Glo ATP, 48 h; yeast lacking PDR1 and PDR3 efflux regulators; inhibition, % at 9.4 µM; 310,000 tested, 0.32% active;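 active = every replicate shows inhibition above about 80%, whatever the replicate mean, limit read from the data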
tim23-1 inh – tim23-1 yeast growth inhibition. S. cerevisiae tim23-1 growth, BacTiter-Glo luminescence, 24 h. inhibition, % at 20 µM. 330,000 tested, 1.3% active;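 active = growth inhibition of the mutant yeast at or above 50%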;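 also: temperature-sensitive mutant grown at 25 °C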
SKKanGAS inh – blocks kanamycin growth of S. pyogenes SKKanGAS strain; 300,000 tested, 1.3% active; AID 1662; inhibition, % at 7.5 µM; BacTiter-Glo, 6 h;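 active = mean replicate score, as percent of positive control median, at least 50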;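 also: strain carries kanamycin resistance gene driven by streptokinase promoter and grows in 40 µg/ml kanamycin; loss of luminescence reflects streptokinase promoter inhibition or plain growth inhibition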
TIM10 inh – TIM10 yeast growth inhibition. S. cerevisiae TIM10 strain growth, BacTiter-Glo luminescence, 24 h. inhibition, % at 10 µM. 330,000 tested, 1.4% active;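 active = inhibition of 40% or more at the single tested concentration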;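 also: wild-type TIM10 isogenic control strain grown at permissive 25 °C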
tim10-1 confirm – confirmation of tim10-1 mutant yeast growth inhibitors. shares compounds with tim10-1 inh. S. cerevisiae tim10-1 ts strain growth, BacTiter-Glo, 24 h. inhibition, % at 20 µM. 7,400 tested, 56% active;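 active = inhibition of yeast growth at or above a set limit in either of two repeat tests at 20 µM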;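 also: tim10-1 mutant grown at permissive 25 °C to find synthetic lethal compounds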
Numbers stand for hits; 0 = inactive; - = not tested or not shown.

SMILES	ATG4B inh	tim10-1 inh	PfHsp90 yeast 2	tim23-1 inh	SKKanGAS inh	TIM10 inh	tim10-1 confirm
O=C1CC(N2CCC(Cc3ccccc3)CC2)C(=O)N1CCc1ccccc1 (stereo not given)	0	46.4	0	0	0	0	0
COc1ccc(C(=O)SC2=NCCS2)cc1OC	0	0	-	0	0	0	-
O=S(=O)(NC(=NCc1ccccc1)c1ccccc1)c1ccccc1	0	0	0	0	0	0	-
COc1ccc(CCCc2nnc(SCC(=O)Nc3ccc(OC)cc3)o2)cc1	0	0	0	0	0	0	-
N#C/C(=C\c1c[nH]c2ccc(Br)cc12)c1ccccn1	0	48.1	0	0	51.2	0	35.1
Cc1cc(C(=O)N2CCN(C(c3ccccc3)c3ccccc3)CC2)no1	0	41.5	0	0	0	0	0
CCOc1ccccc1Nc1ncnc2ccc(Br)cc12	0	0	0	0	0	0	-
Cc1ccc(F)c([C@H]2C3C=CCC(c4ccccc4)C3C(=O)N2Cc2ccccc2)c1 (stereo not given in full)	0	43.8	0	0	50.0	0	31.2
CC1=Nc2ccccc2/C1=C\c1nc(-c2ccc(F)cc2)oc1O	0	52.9	0	0	81.3	0	0
Cc1ccc(S(=O)(=O)n2nc(OC(=O)C3CCCCC3)cc2N)cc1	0	42	0	0	0	0	0
Fc1ccc(Oc2nnnn2-c2ccccc2)cc1	0	0	0	0	0	0	-
COc1ccc(NC(=S)NC(=O)c2ccc(Br)o2)cc1	0	0	0	0	0	0	-
CCCc1[nH][nH]c(=O)c1C(c1ccc(Cl)cc1)C(C#N)C#N (stereo not given)	0	46	0	0	0	0	0
CCC(C)Nc1nc(N)c([N+](=O)[O-])c(Nc2cc(OC)ccc2OC)n1 (stereo not given)	0	40	0	0	69	0	0
Oc1ccc(-c2nccc(-c3ccc(Cl)cc3Cl)n2)cc1	0	42.5	0	0	0	0	34.0
O=C1/C(=C/c2ccccc2Cl)SC(=S)N1CCC(=O)N1CCCCC1CCO (stereo not given)	0	46.4	0	0	0	0	0
O=C(Nc1ccccc1)N1CCn2c1nc1ccccc12	0	0	0	0	0	0	-
c1ccc2c(c1)nnn1c3ccccc3nc21	-	0	-	0	0	0	-
CCC(CO)NC(=O)c1cc2c(s1)CCC2 (stereo not given)	0	0	0	0	0	0	-
O=C(NCc1ccco1)c1ccc([N+](=O)[O-])o1	0	42	-	0	0	0	0
C/C(=N\NC(=O)CNC(=O)C1COc2ccccc2O1)c1ccc(Cl)cc1 (stereo not given)	0	0	0	0	0	0	-
O=C(CSc1cccc2cccnc12)N1CCCC1	0	42.0	0	0	0	0	34.5
COc1cccc(-c2nn(C)c3sc(C(=O)NCc4ccccn4)cc23)c1	0	45	0	0	0	0	0
CCN(CC)C(=O)C1CCCN(C/C=C/c2ccccc2)C1 (stereo not given)	0	0	0	0	0	0	-
CCOc1ccccc1C1N=C(c2ccc(OC)cc2)CC(c2ccccc2O)N1 (stereo not given)	0	44	0	0	0	0	0
SMILES	ATG4B inh	tim10-1 inh	PfHsp90 yeast 2	tim23-1 inh	SKKanGAS inh	TIM10 inh	tim10-1 confirm
CCCCCCSC1=C(C#N)C(c2ccc(C)o2)CC(=O)N1 (stereo not given)	0	40.8	0	0	0	0	0
O=C(C1=C[C@H](C2CCCCC2)C[C@H](OCCCCO)O1)N1CCOCC1	0	0	0	0	0	0	-
CCCc1[nH]c2ccc(C#N)cc2c1CCC	0	53	0	0	0	0	33
N#C/C(=C/c1cn(CC(=O)O)c2ccccc12)C(=O)NCc1ccccc1	0	0	0	0	0	0	-
CCOC(=O)CSC1=C(C#N)C(c2ccccc2OC)CC(=O)N1 (stereo not given)	0	0	0	0	0	0	-
O=C(CN(Cc1ccco1)C(=O)c1cc(=O)[nH]c2ccccc12)Nc1ccccc1C(F)(F)F	0	0	0	0	0	0	-
O/N=C(\c1ccc(Cl)cc1Cl)c1ncc(C(F)(F)F)cc1Cl	0	0	0	0	51.2	0	50.0
O=C1CC(Cc2ccccc2)C(=O)N1c1ccccn1 (stereo not given)	0	0	0	0	0	0	-
O=C(COC(=O)c1cccc(S(=O)(=O)N2CCc3ccccc3C2)c1)NCc1ccco1	0	40.9	0	0	0	0	0
Nc1cc(-c2cccc(Br)c2)nn1Cc1ccccc1	0	46	0	0	0	0	0
NC(=O)CSc1nc2c(c(=O)n1-c1ccccc1)C1(CCCCC1)Cc1ccccc1-2	0	0	0	0	0	0	-
COC(=O)[C@@]12CCCCN1[C@H](c1ccc(-c3cccc(Cl)c3)c(OC)c1)[C@@H]1C(=O)N(C)C(=O)[C@@H]12	0	0	0	0	0	0	-
COc1ccc(/C=C(\NC(=O)c2ccccc2)C(=O)N/N=C/c2sccc2C)cc1	0	51	0	0	0	0	0
COc1ccc(N2C(=O)CC(NNC(=O)c3ccc(Br)s3)C2=O)cc1 (stereo not given)	0	0	0	0	0	0	-
CN(C(=O)c1ccc(-c2nn(C)c(=O)c3ccccc23)cc1)C1CCCCC1	0	0	0	0	0	0	-
O=C(c1ccc(Cn2cc(Br)cn2)cc1)N1CCN(c2ccccc2)CC1	0	52	-	0	0	0	44
O=C(C1CCN(S(=O)(=O)c2cccc3nsnc23)CC1)N1CCn2c1nc1ccccc12	0	41.8	0	0	0	0	0
CCC(CC)C(=O)Nc1ccc(Cl)c(Cl)c1	0	40.7	0	0	0	0	0
O=C(O)c1ccc(N2C(=O)C3C4c5ccccc5C(Br)(c5ccccc54)C3C2=O)cc1 (stereo not given)	0	0	0	0	0	0	-
O=C(NC1CCCCC1)C(c1ccc2ncccc2c1)N(Cc1cccs1)C(=O)c1cccs1 (stereo not given)	0	0	0	0	0	0	-
Cc1cc(OCC(=O)N2CCc3ccccc3C2)c2c(-c3ccccc3)cc(=O)oc2c1	0	46.4	0	0	0	0	0
Cc1sc(N)nc1-c1c(C)n(C)c2ccccc12	0	68	0	0	0	0	0
CC(=O)N(C(C)=O)c1ncnc2c1c(-c1ccc(Cl)cc1)nn2C(C)(C)C	0	0	0	0	0	0	-
Cc1ccc(S(=O)(=O)N2CCOCC2)cc1NC(=O)COC(=O)c1cccnc1Cl	0	0	0	0	0	0	-
CC1=C(C#N)CCC(=O)N1Cc1c(C)cc(C)cc1C	0	0	0	0	0	0	-
O=C1c2ccccc2NC(c2ccc(Cl)cc2Cl)N1Cc1ccccc1 (stereo not given)	0	0	-	0	0	0	-
CCn1nc(NC(=O)c2ccccc2)c2cc3cccc(C)c3nc21	0	45.8	0	0	0	0	31.7
O=C1C2C(c3ccccc3)CC=CC2[C@H](c2ccc3ccccc3c2)N1Cc1ccccc1 (stereo not given in full)	0	46.5	0	0	0	0	38.5
